# Data taken from PubChem BioAssay AID1671192 (National Center for Advancing Translational Sciences (NCATS), 2021).
# Records with an inconclusive call do not appear. Calls of active or inactive are those of the source. Calls follow the shape of the dose curve; as a rule, active = well fitted curve in the direction sought with a large enough effect; inconclusive = small, poorly fitted or top-dose-only effect, or another doubt; inactive = no such curve, though single readings can be large or run the other way.
# Target: Polyunsaturated fatty acid lipoxygenase ALOX15 (Homo sapiens) (UniProt P16050)
# Sequence (P16050 whole entry, looked up): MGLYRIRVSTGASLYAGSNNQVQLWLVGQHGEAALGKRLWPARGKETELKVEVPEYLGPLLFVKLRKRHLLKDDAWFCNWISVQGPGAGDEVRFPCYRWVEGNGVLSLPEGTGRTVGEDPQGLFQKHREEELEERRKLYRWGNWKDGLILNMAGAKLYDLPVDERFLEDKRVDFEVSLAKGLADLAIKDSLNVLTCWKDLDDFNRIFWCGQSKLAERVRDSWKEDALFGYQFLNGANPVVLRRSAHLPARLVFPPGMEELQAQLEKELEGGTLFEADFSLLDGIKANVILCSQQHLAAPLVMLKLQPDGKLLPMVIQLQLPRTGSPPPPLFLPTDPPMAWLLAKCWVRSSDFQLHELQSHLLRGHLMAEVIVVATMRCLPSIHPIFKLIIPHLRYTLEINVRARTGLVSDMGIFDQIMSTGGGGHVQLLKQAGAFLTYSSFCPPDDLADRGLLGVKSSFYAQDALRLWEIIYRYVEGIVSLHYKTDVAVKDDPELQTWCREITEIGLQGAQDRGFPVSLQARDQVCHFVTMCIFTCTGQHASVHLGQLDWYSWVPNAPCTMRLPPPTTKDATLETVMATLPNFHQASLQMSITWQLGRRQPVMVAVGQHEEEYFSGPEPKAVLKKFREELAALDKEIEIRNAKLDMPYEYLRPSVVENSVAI
# Test: Counterscreen qHTS for inhibitors of human arachidonate 12S-lipoxygenase (ALOX12): ALOX15 Assay; also: 0% is about no effect
# Conditions: purified ALOX15 enzyme activity; series mostly up to 110 µM; activity change, negative = inhibition: at the top concentration
# Outline: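 Xylenol orange–ferric complex formation, read as the 573 nm to 405 nm absorbance ratio, tracks product from 50 uM arachidonic acid turned over for 30 min at RT. Enzyme is 40 nM ALOX15, pH 7.5 HEPES buffer, compound-preincubated 15 min.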
row,Compound,"activity change, negative = inhibition"
1,NCCCC(=O)N1CCC2(CC1)CC(NC(=O)CN)c1ccccc12 (stereo not drawn),-21% (inactive)
2,Cc1ccc(C(=O)N2CCc3nc(C4CC4)nc(-c4ccc(Cl)cc4)c3C2)cc1,-24.7% (inactive)
3,COc1ccc(CN2CCC3(Cc4ccccc4CNC3=O)C2)c(O)c1 (stereo not drawn),0.0915% (inactive)
4,O=C(N1CCCCC1)N1CCN(c2ccc(Cl)nn2)C(=O)C1,-15.7% [at 146 µM] (inactive)
5,O=C(N1CCOCC1)N1CCCC1c1nnc2n1CCNC2 (stereo not drawn),-2.38% [at 146 µM] (inactive)
6,CN(c1ccc(Cl)c(Cl)c1)C1CNC1,-16.7% [at 146 µM] (inactive)
7,COc1ccc(CN2CCCC23Cc2ccccc2CNC3=O)c(O)c1 (stereo not drawn),-18.1% [at 146 µM] (inactive)
8,CCc1ccccc1CN1CCCC12Cc1ccccc1CNC2=O (stereo not drawn),-30.9% [at 146 µM] (inactive)
9,Cn1nc(C2CCNC2)c2c(C(=O)NC3CC3)cc(C3CC3)nc21 (stereo not drawn),-0.11% [at 146 µM] (inactive)
10,CSc1ccc(-c2ccc(C(=O)O)cc2)cc1,-17.8% [at 146 µM] (inactive)
11,Cc1cc(C(=O)NCc2ccc(F)cc2)c2c(C3CCNC3)noc2n1 (stereo not drawn),10.7% (inactive)
12,Cc1cc(C(=O)NCc2ccc(F)cc2)c2c(C3CCCNC3)noc2n1 (stereo not drawn),-6.25% (inactive)
13,CC(=O)N1CCCC2(CC(c3ccccn3)=NO2)C1 (stereo not drawn),-18.8% [at 233 µM] (inactive)
14,Cc1cc(C)c(S(=O)(=O)c2nnn3c2nc(NCCCOC(C)C)c2ccccc23)c(C)c1,-24% (inactive)
15,Fc1ccc(OC2CN(CC3CC3)C2)cc1F,-14% [at 233 µM] (inactive)
16,Cc1cccc(N2Cc3c(NCCCOC(C)C)ncnc3N(C)CC2=O)c1,12.9% (inactive)
17,O=C(N1CCCCC1)N1CCCC(c2nnc3n2CCNC3)C1 (stereo not drawn),7.4% [at 146 µM] (inactive)
18,O=C1NCc2ccccc2CC12CCCN2Cc1ccc(O)cc1O (stereo not drawn),8.91% [at 146 µM] (inactive)
19,Cc1cc(C(=O)NC2CCNCC2)c2c(C3CCNCC3)noc2n1,1.65% [at 146 µM] (inactive)

row,Compound,"activity change, negative = inhibition"
1,O=c1n(-c2cccc(Cl)c2)nc2n1CCN([S+](=O)([O-])c1cccs1)C2,-4.57% (inactive)
2,CCCN1CCCC12Cc1ccccc1CN(C(=O)CCCC(=O)O)C2 (stereo not drawn),-13% (inactive)
3,CC(C)OCCCNC(=O)c1cc(C2CC2)nc2onc(C3CCCN3)c12 (stereo not drawn),-5.04% (inactive)
4,O=C1NCc2ccccc2CC12CCN(Cc1ccc(F)cc1)C2 (stereo not drawn),-11.6% [at 146 µM] (inactive)
5,NC(C(=O)N1CCC2(CC1)CN(C(=O)Cc1cccc(Cl)c1)CCO2)c1ccccc1 (stereo not drawn),-18.6% (inactive)
6,O=[S+]([O-])(c1ccccc1)N1CC(Oc2ccc(F)c(F)c2)C1,-9.6% [at 146 µM] (inactive)
7,CCCC(=O)N1Cc2ccccc2CC2(CCCCN2Cc2ccccn2)C1 (stereo not drawn),47.5% (inactive)
8,CC(C)Cc1ccc(CN2CCC3(Cc4ccccc4CNC3=O)C2)cc1 (stereo not drawn),-25% (inactive)
9,O=C(c1ccccc1F)N1CC(Oc2ccc3c(c2)OCO3)C1,-22.9% [at 146 µM] (inactive)
10,CNC(=O)c1cnn2c1CN(C(=O)c1ccccc1)CC2,2.26% [at 146 µM] (inactive)
11,CN1CC(=O)N(C2CCNC2)Cc2c(NC3CCCC3)ncnc21 (stereo not drawn),-2.56% [at 146 µM] (inactive)
12,CN1CC(=O)N(C2CCCNCC2)Cc2c1ncnc2N1CCCC(F)C1 (stereo not drawn),2.56% (inactive)
13,NCc1ccc(-c2cccc(Cl)c2)cc1,26.5% [at 146 µM] (inactive)
14,CCc1nc2c(c(-c3ccc(OC)cc3)n1)CCN(Cc1ccc(C(F)(F)F)cc1)CC2,-24.3% (inactive)
15,O=c1n(-c2ccc(Cl)cc2)nc2n1CCN([S+](=O)([O-])c1ccccc1)C2,-12.1% (inactive)
16,CCC(=O)N1Cc2ccccc2CC2(CCN(CC3CCNC3)C2)C1 (stereo not drawn),-13.1% [at 146 µM] (inactive)
17,CC(C)S(=O)(=O)N1CCC(c2nnc3n2CCNC3)CC1,-25.9% [at 146 µM] (inactive)
18,CN1CC(=O)N(C2CCCNCC2)Cc2c(NCC(C)(C)C)ncnc21 (stereo not drawn),12.5% (inactive)
19,Fc1ccc(OC2CN(Cc3cccc4ccccc34)C2)cc1F,-31.8% [at 146 µM] (inactive)
